Where “and” joins values, the source holds several entries; their conditions need not be identical. Equal values may be shown once. About 83,000 compounds went through this panel and 20% of them were active in at least one assay; those are over-represented in the sample as a whole.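 Compound tested at a single concentration for 48 hours in 96-well plates; a percent growth value below 10 was scored as active.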 Calls of active or inactive are those of the source.
Experiments:
Experiment in all cases: NCI-60 one-dose screen, 48 h (100 = growth as untreated, 0 = no growth, -100 = all killed)
Conditions in all cases: 10 µM unless noted
HCT-15 colon = tested on: HCT-15 colon
HT29 colon = tested on: HT29 colon
SNB-75 CNS = tested on: SNB-75 CNS
SNB-19 CNS = tested on: SNB-19 CNS
U251 CNS = tested on: U251 CNS
PC-3 prostate = tested on: PC-3 prostate
SK-MEL-5 melanoma = tested on: SK-MEL-5 melanoma
UACC-62 melanoma = tested on: UACC-62 melanoma
LOX IMVI melanoma = tested on: LOX IMVI melanoma
SK-MEL-28 melanoma = tested on: SK-MEL-28 melanoma
SK-MEL-2 melanoma = tested on: SK-MEL-2 melanoma
EKVX NSCLC = tested on: EKVX NSCLC
SN12C renal = tested on: SN12C renal
UO-31 renal = tested on: UO-31 renal
TK-10 renal = tested on: TK-10 renal
ACHN renal = tested on: ACHN renal
CAKI-1 renal = tested on: CAKI-1 renal
A498 renal = tested on: A498 renal
CCRF-CEM leukemia = tested on: CCRF-CEM leukemia
MOLT-4 leukemia = tested on: MOLT-4 leukemia

Measured: growth

O=C(CSc1nnc(-c2ccc(-c3nc4ccccc4[nH]3)cc2)o1)Nc1ccccc1
active: SNB-19 CNS 3.01% | U251 CNS -61% | LOX IMVI melanoma 3.54%
inactive: HCT-15 colon 55.5% | HT29 colon 70.7% | SNB-75 CNS 46.6% | PC-3 prostate 86.2% | SK-MEL-5 melanoma 82.7% | UACC-62 melanoma 92.1% | SK-MEL-28 melanoma 36.3% | SK-MEL-2 melanoma 91.4% | EKVX NSCLC 93.9% | SN12C renal 79.7% | UO-31 renal 104% | TK-10 renal 106% | ACHN renal 23.1% | CAKI-1 renal 86% | A498 renal 130% | CCRF-CEM leukemia 59% | MOLT-4 leukemia 27.4%

N#C/C(=C/c1ccc([N+](=O)[O-])cc1)c1nnc(NC(=O)c2ccc(-n3c(=O)[nH]c4ccccc4c3=O)cc2)s1
inactive: HCT-15 colon 93.3% | HT29 colon 110% | SNB-75 CNS 110% | SNB-19 CNS 87.1% | U251 CNS 89.5% | PC-3 prostate 90.9% | SK-MEL-5 melanoma 99% | UACC-62 melanoma 99.2% | LOX IMVI melanoma 90.5% | SK-MEL-28 melanoma 100% | SK-MEL-2 melanoma 103% | EKVX NSCLC 93.9% | SN12C renal 94% | UO-31 renal 75.6% | TK-10 renal 108% | ACHN renal 96.3% | CAKI-1 renal 92% | A498 renal 132% | CCRF-CEM leukemia 97.8% | MOLT-4 leukemia 98.5%

Cc1ccc(N=Nc2c(N)nn3c(-c4cc5cc(Br)ccc5oc4=O)ccnc23)cc1
inactive: HCT-15 colon 79.2% | HT29 colon 65% | SNB-75 CNS 61.3% | U251 CNS 13% | PC-3 prostate 88.3% | SK-MEL-5 melanoma 50.8% | UACC-62 melanoma 99.5% | LOX IMVI melanoma 51.8% | SK-MEL-28 melanoma 110% | SK-MEL-2 melanoma 108% | EKVX NSCLC 72.2% | SN12C renal 35.6% | UO-31 renal 79.8% | TK-10 renal 81.9% | ACHN renal 54.4% | CAKI-1 renal 80.8% | A498 renal 51.9% | CCRF-CEM leukemia 99.8% | MOLT-4 leukemia 98.6%
active: SNB-19 CNS -13%

COc1ccc(-c2cc(C(=O)N=Nc3c(O)[nH]c4ccc(Cl)cc34)c3ccccc3n2)cc1OC
inactive: HCT-15 colon 101% | HT29 colon 117% | SNB-75 CNS 118% | SNB-19 CNS 97.1% | U251 CNS 100% | PC-3 prostate 103% | SK-MEL-5 melanoma 111% | UACC-62 melanoma 89.8% | LOX IMVI melanoma 90.9% | SK-MEL-28 melanoma 110% | SK-MEL-2 melanoma 102% | EKVX NSCLC 90.1% | SN12C renal 96.4% | UO-31 renal 81.8% | TK-10 renal 116% | ACHN renal 105% | CAKI-1 renal 95.2% | A498 renal 167% | CCRF-CEM leukemia 112% | MOLT-4 leukemia 118%

O=C(CSc1nc2ccccc2c(=O)[nH]1)NNC(=O)c1ccccc1Cl
inactive: HCT-15 colon 107% | HT29 colon 109% | SNB-75 CNS 72.6% | SNB-19 CNS 92.4% | U251 CNS 96.3% | PC-3 prostate 123% | SK-MEL-5 melanoma 106% | UACC-62 melanoma 110% | LOX IMVI melanoma 102% | SK-MEL-28 melanoma 148% | SK-MEL-2 melanoma 105% | EKVX NSCLC 109% | SN12C renal 112% | UO-31 renal 91.2% | TK-10 renal 105% | ACHN renal 112% | CAKI-1 renal 90.4% | A498 renal 100% | CCRF-CEM leukemia 120% | MOLT-4 leukemia 111%

N#CC1=C(c2ccco2)Nc2c(c(-c3ccccc3)nn2-c2ccccc2)C12C(=O)Nc1ccc(Cl)cc12 (stereo not given)
inactive: HCT-15 colon 30.4% | HT29 colon 41.9% | SK-MEL-5 melanoma 50.4% | UACC-62 melanoma 37.4% | SK-MEL-28 melanoma 45.6% | SK-MEL-2 melanoma 80.2% | EKVX NSCLC 24.2% | UO-31 renal 43.1% | CAKI-1 renal 33% | A498 renal 135% | CCRF-CEM leukemia 25% | MOLT-4 leukemia 34.8%
active: SNB-75 CNS -56.4% | SNB-19 CNS 3.22% | U251 CNS -21.7% | PC-3 prostate -41% | LOX IMVI melanoma 2.55% | SN12C renal -44.4% | TK-10 renal -15.4% | ACHN renal 8.94%

COc1cc(CNC(=O)C[C@H](C)CCC=C(C)C)ccc1OCc1cn(-c2ccccc2F)nn1
inactive: HCT-15 colon 82.8% | HT29 colon 97.4% | SNB-75 CNS 10.6% | SNB-19 CNS 55.7% | U251 CNS 61.6% | PC-3 prostate 87.9% | SK-MEL-5 melanoma 70.8% | UACC-62 melanoma 69.5% | LOX IMVI melanoma 76.7% | SK-MEL-28 melanoma 94.9% | SK-MEL-2 melanoma 78.6% | EKVX NSCLC 78.3% | SN12C renal 76.1% | UO-31 renal 71.9% | TK-10 renal 95.8% | ACHN renal 65.3% | CAKI-1 renal 55.1% | A498 renal 103% | CCRF-CEM leukemia 97.3% | MOLT-4 leukemia 74.8%

COc1ccc(N=Nc2c(N)nn3c(-c4cc5cc(Br)ccc5oc4=O)ccnc23)cc1
inactive: HCT-15 colon 29.9% | HT29 colon 32.9% | PC-3 prostate 44.9% | UACC-62 melanoma 30.7% | LOX IMVI melanoma 26.4% | SK-MEL-28 melanoma 28.8% | SK-MEL-2 melanoma 29.6% | EKVX NSCLC 34.8% | SN12C renal 17.6% | TK-10 renal 62% | CAKI-1 renal 12% | A498 renal 36.1% | CCRF-CEM leukemia 96.2% | MOLT-4 leukemia 85.6%
active: SNB-75 CNS -14.8% | SNB-19 CNS 2.33% | U251 CNS -12.3% | SK-MEL-5 melanoma -14.2% | UO-31 renal 8.11% | ACHN renal -21.2%

O=C1c2cccc3c(N4CCN(Cc5ccccc5)CC4)ccc(c23)C(=O)N1c1cccc(-c2nn(-c3ccccc3)cc2-c2nc3ccccc3s2)c1
inactive: HCT-15 colon 110% | HT29 colon 115% | SNB-75 CNS 84.3% | SNB-19 CNS 103% | U251 CNS 106% | PC-3 prostate 88.1% | SK-MEL-5 melanoma 102% | UACC-62 melanoma 94.6% | LOX IMVI melanoma 97.9% | SK-MEL-28 melanoma 106% | SK-MEL-2 melanoma 111% | EKVX NSCLC 98.6% | SN12C renal 101% | UO-31 renal 68.8% | TK-10 renal 120% | ACHN renal 93.1% | CAKI-1 renal 86.1% | A498 renal 125% | CCRF-CEM leukemia 105% | MOLT-4 leukemia 113%

O=c1[nH]c2ccccc2cc1COc1ccc(Nc2nccc(-c3ccc(Cl)cc3)n2)cc1
inactive: HCT-15 colon 101% | HT29 colon 105% | SNB-75 CNS 60.5% | SNB-19 CNS 93.4% | U251 CNS 86.5% | PC-3 prostate 106% | SK-MEL-5 melanoma 99.1% | UACC-62 melanoma 94.4% | LOX IMVI melanoma 96% | SK-MEL-28 melanoma 105% | SK-MEL-2 melanoma 99.6% | EKVX NSCLC 104% | SN12C renal 100% | UO-31 renal 98.7% | TK-10 renal 111% | ACHN renal 84.9% | CAKI-1 renal 87.5% | A498 renal 118% | CCRF-CEM leukemia 103% | MOLT-4 leukemia 102%

COc1ccc(SC2c3cc(OC)ccc3Oc3nc(N)c(C#N)c(N)c32)cc1 (stereo not given)
active: LOX IMVI melanoma 5.16% | CCRF-CEM leukemia 4.16%
inactive: HCT-15 colon 80.5% | HT29 colon 97.4% | SNB-75 CNS 49.6% | SNB-19 CNS 71.7% | U251 CNS 65.3% | PC-3 prostate 42.4% | SK-MEL-5 melanoma 60.4% | UACC-62 melanoma 65.5% | SK-MEL-28 melanoma 111% | SK-MEL-2 melanoma 94.5% | EKVX NSCLC 76.3% | SN12C renal 73.7% | UO-31 renal 39.7% | TK-10 renal 110% | ACHN renal 76.3% | CAKI-1 renal 79.1% | A498 renal 107% | MOLT-4 leukemia 55.4%

Cc1ccc(C(=O)Nc2cc(-n3ccnc3)cc(C(F)(F)F)c2)cc1-n1cc(-c2cnc3cccnn23)nn1
inactive: HCT-15 colon 97.4% | HT29 colon 39.2% | SNB-75 CNS 132% | SNB-19 CNS 118% | U251 CNS 112% | PC-3 prostate 123% | SK-MEL-5 melanoma 73% | UACC-62 melanoma 19.5% | LOX IMVI melanoma 39.4% | SK-MEL-28 melanoma 34.6% | SK-MEL-2 melanoma 61.1% | EKVX NSCLC 117% | SN12C renal 105% | UO-31 renal 61.4% | TK-10 renal 135% | ACHN renal 97.8% | CAKI-1 renal 113% | A498 renal 180% | CCRF-CEM leukemia 96% | MOLT-4 leukemia 105%

O=C1Nc2cc(-c3ccc(NS(=O)(=O)c4ccc(F)c(Cl)c4)cc3)ccc2/C1=C/c1ccc[nH]1
active: HT29 colon -18.4% | U251 CNS 2.34% | LOX IMVI melanoma 0.97% | EKVX NSCLC 1.79% | ACHN renal 6.04%
inactive: HCT-15 colon 14% | SNB-75 CNS 62.7% | SNB-19 CNS 46.6% | PC-3 prostate 30.2% | SK-MEL-5 melanoma 58.8% | UACC-62 melanoma 32.9% | SK-MEL-28 melanoma 41.4% | SK-MEL-2 melanoma 55.8% | SN12C renal 55.3% | UO-31 renal 35.6% | TK-10 renal 54.5% | CAKI-1 renal 33% | A498 renal 52.1% | CCRF-CEM leukemia 39.7% | MOLT-4 leukemia 11.7%

CC1(C)CC(=O)C2=C(C1)OC(N)=C(c1nc3ccccc3[nH]1)C2c1ccc(Cl)cc1 (stereo not given)
-22.9% (active) and 94.3% (inactive): UACC-62 melanoma
-40.8% (active) and 104% (inactive): SK-MEL-5 melanoma
inactive: HCT-15 colon 39.8% and 106% | HT29 colon 86.8% and 115% | SNB-75 CNS 65.4% and 124% | SNB-19 CNS 50% and 99.9% | U251 CNS 45.1% and 112% | PC-3 prostate 35.6% and 107% | LOX IMVI melanoma 42.9% and 107% | SK-MEL-28 melanoma 30.1% and 109% | SK-MEL-2 melanoma 43.5% and 112% | EKVX NSCLC 57% and 100% | SN12C renal 79.7% and 105% | UO-31 renal 71.2% and 86.4% | TK-10 renal 71.7% and 106% | ACHN renal 62.4% and 106% | CAKI-1 renal 63.9% and 103% | A498 renal 66.9% and 149% | CCRF-CEM leukemia 31.8% and 102% | MOLT-4 leukemia 17.6% and 103%

Source: PubChem BioAssay (NCI)
